The list is not random: actives were taken first. Their share in the collection is about 11%.
PNC inhibitor: blocks assembly of the perinucleolar compartment | PC3M PTB-GFP, PNC prevalence imaging, 16 h; active compounds read low | 140,000 compounds, 3.1% hits | AID 2417 | activity change (PNC), negative = inhibition, % at 10 µM;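 active = readout at or below -70, meaning at least 70% loss of cells showing the perinucleolar compartment, a nuclear body marking cancer cells; inconclusive = readout between -30 and a set limit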;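 also: plate controls were DMSO wells for no effect and camptothecin positive control wells for full effect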
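Read-out is percentage of cells bearing a perinucleolar compartment, from automated 20x imaging of fixed, Hoechst-stained PC3M PTB-GFP cells. Cells were seeded 4 h, then exposed 16 h to compound (23 nl of library stock) in duplicate plates.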
HTT ATP protect: cytoprotection in Huntington HTT-Q103 PC12 cell model | Potency, µM (series often up to 56.4 µM), inactives show cytoprotection (ATP increase), most hits filed as activators | 230,000 compounds, 0.14% hits | AID 1471 | PC12 HTT-Q103 induced, cytoprotection, ATP luminescence, 40 h; active = well fitted curve in the direction sought with a large enough effect; inconclusive = small, poorly fitted or top-dose-only effect, or another doubt; inactive = no such curve, though single readings can be large; an effect the other way counts as inactive or inconclusive; also: potency is read from the fitted curve at half-maximal effect; % of control where 0% means no effect; nearly all actives have a fitted effect of over 45% in size
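ATP quantification (ATPlite) reports survival of PC12 cells in which tebufenozide, 100 nM final, switches on Htt exon 1 with 103 glutamines linked to GFP; compounds are titrated.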
ALDH1A1 block: blocks purified human ALDH1A1 activity; P00352; Purified ALDH1A1, NADH fluorescence, propionaldehyde substrate; Potency, µM (top dose mostly 75.3 µM), inactives show at the top dose activity, negative = inhibition, usual class: inhibitors; 220,000 compounds, 7.3% hits; AID 1030;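 also: potency is read from the fitted curve at half-maximal effect; plate controls were no enzyme wells and a reference inhibitor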
Target sequence (P00352 whole entry, looked up): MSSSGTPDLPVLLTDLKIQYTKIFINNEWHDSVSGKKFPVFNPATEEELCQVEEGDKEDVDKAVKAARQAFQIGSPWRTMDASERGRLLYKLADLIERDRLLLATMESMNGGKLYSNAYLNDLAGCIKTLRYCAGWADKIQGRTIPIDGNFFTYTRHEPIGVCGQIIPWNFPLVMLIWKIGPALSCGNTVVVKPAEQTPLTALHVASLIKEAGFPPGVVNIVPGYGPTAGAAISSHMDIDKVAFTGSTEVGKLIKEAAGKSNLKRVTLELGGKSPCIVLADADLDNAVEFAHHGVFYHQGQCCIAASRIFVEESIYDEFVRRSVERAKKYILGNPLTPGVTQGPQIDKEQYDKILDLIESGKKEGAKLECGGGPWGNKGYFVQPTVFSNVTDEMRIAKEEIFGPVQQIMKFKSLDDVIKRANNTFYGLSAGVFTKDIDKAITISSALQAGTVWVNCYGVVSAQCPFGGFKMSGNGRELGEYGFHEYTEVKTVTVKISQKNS
HPGD inh: inhibitors of human 15-hydroxyprostaglandin dehydrogenase (HPGD). Potency, µM, inactives show top-dose activity change, negative = inhibition, actives largely listed as inhibitors. 150,000 compounds, 4.3% hits. purified HPGD, NADH fluorescence kinetic, PGE2 substrate. P15428; also: potency is read from the fitted curve at half-maximal effect; % is scaled to controls: 0 for no effect and ±100 for the full control effect
Target sequence (P15428 whole entry, looked up): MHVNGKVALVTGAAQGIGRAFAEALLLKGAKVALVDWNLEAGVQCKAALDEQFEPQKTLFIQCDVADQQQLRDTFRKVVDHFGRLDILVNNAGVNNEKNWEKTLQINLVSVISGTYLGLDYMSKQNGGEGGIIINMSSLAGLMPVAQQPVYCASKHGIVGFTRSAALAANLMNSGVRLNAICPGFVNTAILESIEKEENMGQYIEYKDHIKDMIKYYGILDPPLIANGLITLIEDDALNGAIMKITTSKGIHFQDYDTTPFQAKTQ
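NADH formation kinetics: reaction with 30 uM PGE2 and 1 mM NAD+ (final), 20 nM enzyme, Tris-HCl pH 8 with Tween 20, after 15 min compound preincubation at room temperature. Fluorescence change, last versus first of five reads.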
HttQ103 aggreg: mutant huntingtin aggregation inhibition; PC12 HttQ103-GFP aggregates, Acumen cytometry, 40 h; Potency, µM (titrated, usually from 46.1 µM), for inactives: top-dose activity change, negative = inhibition, usual class: inhibitors; 220,000 compounds, 1.1% hits; active = well fitted curve in the direction sought with a large enough effect; inconclusive = small, poorly fitted or top-dose-only effect, or another doubt; inactive = no such curve, though single readings can be large; an effect the other way counts as inactive or inconclusive; also: potency is read from the fitted curve at half-maximal effect; % is scaled to controls: 0 for no effect and ±100 for the full control effect; nearly all actives have a fitted effect of over 60% in size
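Quantitative HTS on tebufenozide-induced (100 nM) PC12 cells stably expressing polyQ103 Huntingtin exon 1–GFP. Reduction of bright GFP aggregates, detected by laser scanning cytometry after lysis, identified actives across the titration.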
GoLoco inh red: RGS12 GoLoco-Gai1 interaction inhibition; Gai1:RGS12 GoLoco peptide FP, rhodamine, 10 min; Potency, µM (series often up to 61.6 µM), for inactives: at the top dose activity, negative = inhibition, most hits filed as inhibitors; 230,000 compounds, 0.44% hits; AID 880; active = well fitted inhibition curve with a large enough effect, not every such curve was filed as active; inactive = no such curve, though single readings can be large or run the other way; also: potency is read from the fitted curve at half-maximal effect; % is scaled to controls: 0 for no effect and ±100 for the full control effect; nearly all actives have a fitted effect of over 30% in size
Active calls of the source: *; ? = inconclusive; · = no result shown; ! = not confirmed by another sample; [ ] = another dose, or the depositor's remark. Unless noted, calls follow the shape of the dose curve; as a rule, active = well fitted inhibition curve with a large enough effect (not every such curve was filed as active); inconclusive = small, poorly fitted or top-dose-only effect, or another doubt; inactive = no such curve, though single readings can be large or run the other way.

SMILES	PNC inhibitor	HTT ATP protect	ALDH1A1 block	HPGD inh	HttQ103 aggreg	GoLoco inh red
CC(=O)Nc1ccc(S(=O)(=O)N2CCN(C(C)CCc3ccccc3)CC2)cc1 (stereo not given)	13.6	-3.5%	31.6µM*	2.5%	-2.0%	4.9%
CSc1nsc(N/N=C/c2ccc3c(c2)OCO3)c1C#N	·	-55.8%	-1.1%	·	-3.3%	15.6%
Cc1c2ccccc2nc2c(F)c(NCCO)c(F)c(F)c12	18.2	3.3%[10 µM]	?	-23.9%	-12.8%	20µM*
C/C(=N\NC(=O)CC#N)c1ccc(Oc2ccccc2)cc1	·	-7.6%	2.9%	·	-4.7%	-2.8%
O=c1oc2ccccc2c(O)c1C=NCc1ccccn1	-29.3	-9.9%[10 µM]	28.2µM*	?	?	6.1%
Nc1ccc(C(=O)c2cccs2)cc1	12.5	·	-1.3%	22.4µM*	?	3.3%
Cc1nc(Nc2nc(CSc3nc4ccccc4[nH]3)cc(=O)[nH]2)nc2ccccc12	-96.6*	·	-6.6%	-14.5%	-26.1%	0.8%
C[C@H]1Cc2c(COc3ccccc3)nc3c(c2CO1)CN(S(=O)(=O)c1ccc2c(c1)OCCN2C)CC3	·	-7.6%[10 µM]	-15.1%[13.5 µM]	-10.1%	·	0.1%[14.2 µM]
Cc1cc(C)c(C(=O)CSc2n[nH]c(-c3ccncc3)n2)c(C)c1	·	-43.4%	11.0%	·	4.2%	8.0%
COC(=O)c1ccccc1NC(=O)CN1CCC(NC(=O)c2ccccc2C)CC1	-2.6	-12.6%[10 µM]	20µM*	-4.2%	25.1%	-5.3%
COc1cc(C(c2c(C)[nH][nH]c2=O)c2c(C)[nH][nH]c2=O)ccc1OC(C)C	-80.2*	-3.3%[10 µM]	14.1µM*	?	9.0%	-2.5%
COC(=O)CSc1nnc(-c2ccco2)n1Cc1ccco1	3.2	2.0%	14.1µM*	-19.5%	11.9%	-5.2%
O=C(CSc1nnc(-c2ccccc2O)o1)N1CCc2ccccc2C1	-2.2	-3.4%[10 µM]	22.4µM*	-26.7%	0.6%[9.22 µM]	0.5%
O=C(NCCCO)/C(=C/c1ccco1)NC(=O)c1ccc(Br)o1	-4.5	-4.1%[10 µM]	?	-14.0%	17.1%	5.1%
O=c1[nH]c(=O)n([C@H]2C[C@H](O)[C@@H](CO)O2)cc1Br	·	3.55µM*!	1.7%	2.0%	37.5%	-5.3%
Cc1ccc(NC(=O)Cn2cccc2)c(Br)c1	?	-2.9%	-3.6%	14.1µM*	16.9%	15.4%
Cn1c(=O)c(C(=O)COC(=O)c2cc(C(F)(F)F)nc3c(C(F)(F)F)cccc23)c(N)n(CC2CC2)c1=O	44.7	-7.6%	8.1%	-2.6%	-12.7%	10.7%
CC(=O)c1cccc(NC(=O)c2ccc(NS(C)(=O)=O)cc2)c1	-118.9*	-24.9%[10 µM]	10.1%	12.6µM*	0.3%	10.4%
CN(C(=S)Nc1cccnc1)c1ccc(O)cc1	29.5	35.6%[10 µM]	14.1µM*	-8.4%	?	-14.3%
Cn1nnnc1SCC(=O)c1ccc(Br)s1	-7.2	-10.8%	?	-14.7%	16.1%	10.4%
CC(C)Cn1c2c(c(O)c(C(=O)Nc3ccc(F)cc3)c1=O)CCCC2	16.8	7.2%[0.074 µM]	?	·	-19.3%	·
COC(=O)c1cnc2ccccc2n1	-26.2	-3.3%[10 µM]	0.7%	-12.1%	-9.8%	-9.5%
Cc1ccc(SCC(=O)c2c(C)nc3ccccn23)cc1	·	-79.1%	?	·	14.1µM*	-1.7%
Cc1ccccc1OCCN1C(=O)C(=O)c2cccc(C)c21	138.5	-5.7%[10 µM]	0.224µM*	-21.3%	-3.0%	-17.0%
CC1CCN(C(=S)c2ccc(O)cc2)CC1	-1.1	-8.0%	?	31.6µM*	-16.3%	-1.8%
SMILES	PNC inhibitor	HTT ATP protect	ALDH1A1 block	HPGD inh	HttQ103 aggreg	GoLoco inh red
Cn1c([N+](=O)[O-])cnc1CN1CCN(CCO)CC1	·	-3.1%[10 µM]	6.5%[13.5 µM]	-7.6%	·	2.7%[14.2 µM]
OC(CN1CCN(c2ccccc2)CC1)c1ccc2c(c1)CCN2 (stereo not given)	40.3	-16.4%	7.08µM*	-5.8%	19.6%	-5.4%
Cc1ccc(CO)cc1	·	-3.2%	-0.7%	-16.0%	·	2.8%
COC(=O)c1ccc(C(/C=C/[C@@H](C)C(=O)NCc2ccccc2)NC(=O)OCc2ccccc2)cc1 (stereo not given in full)	·	-31.3%	-0.3%	-4.9%	·	7.2%
C=CCCCCCCCCC(=O)NN	-9.3	10.0%[10 µM]	14.1µM*	-8.4%	-5.4%	1.4%
Cn1cnnc1SCC(=O)NCCC(c1ccccc1)c1ccccc1	-3.0	11.7%	-1.6%	-1.8%	-10.7%	-6.1%
COc1ccc2[nH]cc(CCNc3ccnc(-c4c(C)noc4C)n3)c2c1	·	16.1%	11.2%	·	·	5.3%
CCc1ccc(NC(=O)c2ccc(C3SCC(=O)N3CCc3ccccc3)cc2)cc1 (stereo not given)	-3.0	-54.1%	?	-7.4%	-24.0%	-4.5%
COC(=O)N1C2CC3(C)C=C(C)OC1(C)C3c1ccccc12 (stereo not given)	·	8.8%[10 µM]	2.5%[13.5 µM]	-7.9%	·	3.2%[14.2 µM]
CCN1C(c2ccccc2)=C(c2ccccc2)S/C1=C/C=C1\SC(=S)N(C)C1=O	-6.7	24.8%[1.9 µM]	?	-6.6%	-24.4%	10.6%
N[C@H](Cc1ccc(O)c(I)c1)C(=O)O	·	-17.4%[1.9 µM]	·	·	·	·
COc1ccc(/C(C)=N/NC(=O)c2ccccc2N)cc1	·	0.7%[10 µM]	-8.8%	·	-3.3%	3.1%
O=C(O)c1cc(=O)c2cccc(O)c2[nH]1	·	-6.2%	-9.7%	-8.5%	·	1.2%
Brc1ccc2ncnc(Nc3ccc(N4CCOCC4)cc3)c2c1	4.3	4.6%	-9.0%	-7.3%	8.91µM*	7.6%
O=C(Nc1ccc(F)cc1)C1CCN(S(=O)(=O)c2cccs2)CC1	·	0.7%[10 µM]	-1.3%	·	-3.4%	5.6%
COc1c(O)ccc(/C=C(\C#N)c2nc3ccccc3[nH]2)c1[N+](=O)[O-]	?	-26.0%[10 µM]	-0.7%	28.2µM*	18.1%	-0.1%
CC(=O)OC[C@H]1O[C@@H](O/N=C(\C)CCN2CCc3nc(-c4ccccc4)c(-c4ccccc4)cc3C2)[C@H](OC(C)=O)[C@@H](OC(C)=O)[C@H]1OC(C)=O	·	?	-1.3%[13.5 µM]	·	·	·
CN(CCO)c1ccc([N+](=O)[O-])cc1C(=O)O	6.4	-1.4%[10 µM]	22.4µM*	-19.6%	-2.5%	7.8%
O=C(NC(=S)Nc1cccc(NC(=O)c2ccccc2Cl)c1)c1cccs1	40.9	3.8%[10 µM]	4.47µM*	-9.0%	1.5%	-1.4%
CC(C)C[C@@H](CC(=O)N[C@@H](CCC(=O)O)CC(=O)O)NC(=O)[C@@H]1CNCC[C@H]1NC(=O)C[C@@H](NC(=O)C[C@H](CO)NC(=O)[C@@H]1CNCC[C@H]1N)C(C)C	·	-2.4%[1.9 µM]	-1.8%	-1.0%	·	0.0%
O=C(Nc1ccccc1)N1CC2(CCN(C(=O)c3ccco3)CC2)C1	·	?	2.4%	-8.9%	·	1.2%
CCOC(=O)c1sc2nc3c(SCC(=O)O)cc(C(=O)c4ccccc4O)cn3c(=O)c2c1C	·	·	0.5%	·	19.3%	11.2%
